Our source for the growth values is PubChem BioAssay (NCI).

The panel holds about 83,000 compounds, 20% with a hit somewhere; the sample as a whole holds those more often.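 Compound tested at a single concentration for 48 hours in 96-well plates; a percent growth value below 10 was scored as active.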 Values without a mark were called inactive. Activity calls are given as the source filed them.

This experiment relates to HL-60(TB) leukemia. Kind of experiment: NCI-60 one-dose screen, 48 h (100 = growth as untreated, 0 = no growth, -100 = all killed). Particulars: 10 µM unless noted.
As to `Fc1ccc(Nc2ccnc(N3CCN(c4ccnc5cc(Cl)ccc45)CC3)n2)cc1`, the growth was 15.9%.

Regarding `C=C1C(=O)O[C@H]2[C@H]1CC/C(COC(=O)NCCc1c[nH]c3ccc(OC)cc13)=C\CC[C@@]1(C)O[C@@H]21`, the growth was -42.8% (active).

As for `O=c1oc2c(cc1-c1ccc(F)cc1)C(O)Oc1ccccc1-2` (stereo not given), the growth is 101%.

`CCC(=O)C(CC)c1cccc(OC)c1` (stereo not given): the growth is 97.5%.

Consider `COc1cc(N2C(=O)[C@H](Cl)C2c2ccc(SC)cc2)cc(OC)c1OC` (stereo not given in full), for which the growth is -36.1% (active).

Turning to `CN1CCN(CCCOC(=O)c2c3c(n4ccccc24)C(=O)c2ncccc2C3=O)CC1`, the growth was 30%.

As to `COc1ccc2c(c1)C(=O)/C(=C/c1cccc(OCC(=O)c3ccc([N+](=O)[O-])cc3)c1)CO2`, the growth was -46.6% (active).

Consider `COc1ccc(/C=C(/C(=O)N2CCN(c3ccc(C)cc3)CC2)c2cc(OC)c(OC)c(OC)c2)cc1N`, for which the growth was -24.2% (active).

For the molecule `CC1(C)CC(=O)c2c(nn(-c3ccc(Br)cc3)c2-c2cn(-c3ccccc3)nc2-c2cccnc2)C1`, the growth was 92.1%.

As for `COc1ccc2nc(Cl)c(/C=C3\CC(c4ccccc4)=NN(c4ccccc4)C3=O)cc2c1`, the growth is 99%.

In the case of `COc1ccc(N/N=C/c2ccc3c(c2)Sc2ccccc2N3C)cc1`, the growth was 57.3%.

Consider `O=C1O[C@H]([C@H](O)CO)C(O)=C1O`, for which the growth was 99.5%.

Regarding `CCOC(=O)C1=C(C)n2nc(CC#N)c(C#N)c2NC1c1ccc(CC)cc1` (stereo not given), the growth is 115%.

Take `Cc1ccccc1CNC(=O)C1CN(c2ccc(Cl)cc2)N(c2ccc(Cl)cc2)C1=O` (stereo not given): the growth was 94.7%.

Consider `COc1cc(-c2n[nH]nc2-c2ccc3c(c2)OCCO3)cc(OC)c1OC`, for which the growth was -5.41% (active).

On to `Cc1ccc(OCCn2ccc(=O)n(CCOc3ccc(Cl)cc3C(=O)c3cc(C)cc(C)c3)c2=O)cc1`, for which the growth was 33.4%.

As for `O=C(CNc1ccc(Cl)cc1)Nc1ccc(-c2nc3ccccc3s2)cc1`, the growth is 71%.

Turning to `Cc1nc(Nc2ccccn2)sc1C(=O)/C=C/c1ccc(Br)cc1`, the growth was 41.7%.

Regarding `COc1ccc(C2CC(n3ccnc3)c3cc(OC)c(OC)c(OC)c32)cc1O` (stereo not given), the growth is 83.6%.

`CCCS(=O)(=O)Nc1ccc(F)c(C(=O)c2c[nH]c3ncc(-c4ccc(OCCCC5CCCCN5)nc4)cc23)c1F` (stereo not given): the growth is 97.4%.

On to `c1ccc(C2NCCNC2c2ccccc2)cc1` (stereo not given), for which the growth was 103%.

Take `O=C(Nc1ccc(F)cc1)c1ccc(C(=O)Nc2ccc(F)cc2)cc1`: the growth is 107%.

On to `O=C(c1ccccc1)N(CCc1ccc(Cl)cc1)C(=S)N(C(=O)c1ccccc1)c1ccccc1`, for which the growth was 90.3%.

`COc1ccc(-c2cc(C(=O)Nc3ccc(Br)cc3)nc3[nH]c(=O)sc23)cc1`: the growth was 25.5%.

Turning to `Sc1ccc(Nc2c3ccccc3nc3ccccc23)cc1`, the growth was 31.7%.

Consider `Cc1ccc(-c2nc(SCc3nc4cc(Cl)c(Cl)cc4[nH]3)[nH]c(=O)c2C#N)cc1`, for which the growth was 96.9%.

`O=C(NCCNc1nccc(-c2c(-c3cccc(O)c3)nc3sccn23)n1)c1ccc(N2CCOCC2)c(C(F)(F)F)c1`: the growth was 113%.

With `Cc1ccc(C(=O)/C(=C\c2ccc([N+](=O)[O-])cc2)S(=O)Cc2ccc(Cl)cc2)cc1` (stereo not given), the growth is 33.9%.

Consider `CCOC(=O)C1=C(C)N2C(=NC3=C(CCCC/C3=C\c3cc(OC)c(OC)c(OC)c3)C2c2cc(OC)c(OC)c(OC)c2)S1` (stereo not given), for which the growth is 49.9%.

For `O=C(O)c1cn(C2CC2)c2cc(N3CCN(C(=O)C[n+]4ccccc4)CC3)c(F)cc2c1=O`, the growth is 112%.

Turning to `CC1(C)CN(CCNc2nccc(-c3c(-c4cccc(O)c4)nc4sccn34)n2)S(=O)(=O)N1`, the growth is 82.5%.

In the case of `O=C(C1CCCCC1)[C@@H]1[C@]2(C(=O)NC3CCCCC32)[C@@H]2CCCN2[C@@]12C(=O)NC1CCC(Cl)CC12` (stereo not given in full), the growth is -65.9% [100 µM] (active).

Regarding `COc1ccc(-c2cc(-c3ccccc3)nc(SCCCC(=O)NO)n2)cc1`, the growth is -31.2% (active).

`CCCCCCCCCCCC(=O)OC(C)C(=O)Nc1ccccc1` (stereo not given): the growth was 91.7%.

Take `Cc1cc(Nc2c3ccccc3nc3ccccc23)ccc1NS(C)(=O)=O`: the growth was 32.2%.

`NC(=S)N/N=C(/c1cccs1)C1CC1`: the growth was 79.9%.

As for `COc1ccc(-c2cc(/C=C3\C(=O)Nc4ccc(Cl)cc43)[nH]n2)cc1`, the growth is 22.6%.

For `C=C[C@H]1C[C@@H]2C[C@@H]3[C@H]4C/C=C\C(=O)NCCCC5NC(=O)C(=C(O)/C=C/[C@@H]4CC(=O)[C@H]3[C@@H]2[C@H]1C)C5=O` (stereo not given in full), the growth was -76.5% (active).

In the case of `Cc1ccc(S(=O)(=O)n2cc(C(=O)C(=O)N3CCCCC3)c3ccccc32)cc1`, the growth is 85%.

On to `CCN(CC)CCC(CNc1c2ccc([N+](=O)[O-])cc2nc2cc(OC)c(OC)cc12)c1ccccc1` (stereo not given), for which the growth is -15.9% (active).
